Among the data in PubChem BioAssay are fluorescence slope and NADPH fluorescence slope values, retold here.

A number with no mark means an inactive call.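 Rule for the calls, unless noted: active = fluorescence slope higher than the sample average by over 3 SD (cut at about -0.22 in these data, passing the limit was not always enough); inactive = the rest.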

In one experiment the target is Voltage-gated potassium channel subunit beta-2 (Rattus norvegicus) (UniProt P62483). Nature of the experiment: KvBeta enzyme negative modulators, primary screen, biochemical, NADPH fluorescence (AID 622).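 Note: slope of raw intensity against log time taken from 70 to 1610 s.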 The conditions noted are these: recombinant KvBeta, 4-cyanobenzaldehyde reduction, at 10 µM, active compounds read high.
Sequence of Voltage-gated potassium channel subunit beta-2 (Rattus norvegicus) (P62483 whole entry, looked up): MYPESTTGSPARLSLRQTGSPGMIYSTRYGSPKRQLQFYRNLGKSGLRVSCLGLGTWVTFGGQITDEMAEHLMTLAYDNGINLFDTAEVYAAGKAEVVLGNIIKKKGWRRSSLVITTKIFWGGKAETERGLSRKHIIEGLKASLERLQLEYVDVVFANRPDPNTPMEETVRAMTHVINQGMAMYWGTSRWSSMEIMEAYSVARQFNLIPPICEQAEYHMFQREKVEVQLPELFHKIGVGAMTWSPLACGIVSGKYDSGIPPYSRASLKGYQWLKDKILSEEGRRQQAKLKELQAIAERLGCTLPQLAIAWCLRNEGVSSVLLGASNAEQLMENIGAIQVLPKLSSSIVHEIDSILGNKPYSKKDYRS
As to `COc1ccc(C2SCC(=O)Nc3c2c(=O)[nH]n3C2CCCCCC2)cc1OC` (stereo unspecified), the fluorescence slope was -0.614.
The same measure, in the same setting: with `Cc1cnn(C2CCN(C)CC2)c1N` the figure was -0.495.
Same read-out and setting: with `O=C1CC(N2CCC(n3c(=O)[nH]c4ccccc43)CC2)C(=O)N1c1ccc(F)cc1` (stereo unspecified) the figure was -0.315; with `CCNc1ccc(P(=S)(N(C)C)N(C)C)cc1`, -0.622.
Same read-out and setting: with `c1ccc(C2NCc3ccccc3-n3cccc32)cc1` (stereo unspecified) the figure was -0.554.
Take `CC(=O)Nc1ccc(OC(=O)c2ccccc2N)cc1`: the fluorescence slope was -0.447.
The same measure, in the same setting: then `CCOCC(=O)NC1CCSC1=O` (stereo unspecified), with -0.48.
Still for that read-out and setting: with `CN1CCN(c2nc3ccccc3c(=O)n2-c2ccccc2)CC1` the figure was -0.57; with `O=c1[nH]c(=O)n(CCc2ccc(F)cc2)c(O)c1C=NCCCn1ccnc1`, -0.589; with `CCOc1c(P(=S)(N(C)C)N(C)C)c(C)nn1-c1ccccc1`, -0.345.
The same measure, in the same setting: then `O=C(CN1C2CCC1CC(O)(c1cccnc1)C2)Nc1ccc2c(c1)OCO2` (stereo unspecified), with -0.591; and `CCN1CCN(C(=O)COc2cc(=O)n(CC)c3ccccc23)CC1`, with -0.386; and `O=C(O)C1(c2ccc(Cl)cc2)CCC1`, with -0.461.
As to `Cc1cccc(C2=NCC(=O)N(CC(=O)NCc3ccco3)c3sc4c(c32)CCCC4)c1`, the fluorescence slope is -0.56.
In the case of `CP(C)(=O)CCC(=O)O`, the fluorescence slope is -0.434.
Still for that read-out and setting: with `CN(C)CCc1nc2ccccc2c(=O)n1-c1ccccc1` the figure was -0.495; with `CCC(=NCC1CCCO1)c1c(O)n(Cc2ccccc2)c(=O)[nH]c1=O` (stereo unspecified), -0.512; with `CCCCCCOc1ccc(CN2CCN(C)CC2)cc1`, -0.46.
On the same count and under the same terms, with `CCOC(=O)C1SC2(C(F)F)CC1(O)c1c(c(OC)c3occc3c1OC)O2` (stereo unspecified) the figure was -0.326.
Turning to `Cc1ccc(C(=O)C2CN3CCC2CC3)cc1` (stereo unspecified), the fluorescence slope was -0.441.
Consider `C=CCn1c(O)c(C(C)=NCCCO)c(=O)[nH]c1=O`, for which the fluorescence slope is -0.467.
For `CC1CCC(C(=O)NC(C(=O)N2CCC3(CC2)OCCO3)C(C)C)CC1` (stereo unspecified), the fluorescence slope is -0.399.
Same read-out and setting: with `CCCCNC(=O)c1c(N)n(CCCOC)c2nc3ccccc3nc12` the figure was -0.245; with `O=C1CC(c2ccccc2)CC(O)=C1C=NCCN1CCN(C(=O)Cc2ccccc2)CC1` (stereo unspecified), -0.529.
Still for that read-out and setting: then `O=C(c1ccncc1)C12CN3CN(CN(C3)C1)C2`, with -0.409.
As to `CCOc1ccc(-n2c(O)c(C=NCCN(CC)CC)c(=O)[nH]c2=O)cc1`, the fluorescence slope is -0.553.
Consider `COc1ccc(OC)c(N2C(=O)NC(=O)C(CCc3ccncc3)(CCc3ccncc3)C2=O)c1`, for which the fluorescence slope is -0.329.
For the compound `CC(C)OCCCNC(=O)c1c(N)n(CC2CCCO2)c2nc3ccccc3nc12` (stereo unspecified), the fluorescence slope was -0.0369.
The same measure, in the same setting: then `COc1ccccc1N1CCN(Cc2c(F)cccc2F)CC1`, with -0.431; and `O=C(c1ccc2nc(-c3ccco3)c(-c3ccco3)nc2c1)N1CCC2(CC1)OCCO2`, with -0.104; and `CC(=NCCCO)c1c(O)n(Cc2ccccc2)c(=O)[nH]c1=O`, with -0.384.
In the case of `CCN1c2nc3ccccn3c(=O)c2CC2(C(=O)N(C)C(=O)N(C)C2=O)C1C` (stereo unspecified), the fluorescence slope is -0.482.
Same read-out and setting: then `Cc1cccc(-n2c(O)c(C=NCCCN3CCOCC3)c(=O)[nH]c2=O)c1C`, with -0.391; and `CCCCn1c(O)c(C(CC)=Nc2cccc(C(=O)O)c2)c(=O)[nH]c1=O`, with -0.382; and `O=C(c1cccs1)C1CN2CCC1CC2` (stereo unspecified), with -0.485.
Same read-out and setting: then `COc1ccc(CCn2c(O)c(C=NCc3cccnc3)c(=O)[nH]c2=O)cc1OC`, with -0.629.
For `O=C(C(Cc1ccccc1)NS(=O)(=O)c1ccc(F)cc1)N1CCC2(CC1)OCCO2` (stereo unspecified), the fluorescence slope is -0.437.
On the same count and under the same terms, then `O=C(NCc1ccccn1)c1ccccc1Cl`, with -0.532.

A further experiment shares this target. Nature of the experiment: KvBeta positive modulators, primary screen, biochemical, NADPH fluorescence (AID 623;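 active = NADPH fluorescence slope more negative than the mean of all samples by about 3 SD, 99.7% confidence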;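 note: fluorescence intensity change per second fitted from 20 to 320 s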). The following applies: Recombinant KvBeta, NADPH fluorescence decrease slope, 10 min; at 10 µM; active compounds read low.
`COc1ccc(C2SCC(=O)Nc3c2c(=O)[nH]n3C2CCCCCC2)cc1OC` (stereo unspecified): the NADPH fluorescence slope was -4.2e-05.
Still for that read-out and setting: with `Cc1cnn(C2CCN(C)CC2)c1N` the figure was 1.3e-05.
For the compound `O=C1CC(N2CCC(n3c(=O)[nH]c4ccccc43)CC2)C(=O)N1c1ccc(F)cc1` (stereo unspecified), the NADPH fluorescence slope was 1.5e-05.
The same measure, in the same setting: with `CCNc1ccc(P(=S)(N(C)C)N(C)C)cc1` the figure was -1.6e-05; with `c1ccc(C2NCc3ccccc3-n3cccc32)cc1` (stereo unspecified), -4e-05.
`CC(=O)Nc1ccc(OC(=O)c2ccccc2N)cc1`: the NADPH fluorescence slope was -1.3e-05.
Still for that read-out and setting: then `CCOCC(=O)NC1CCSC1=O` (stereo unspecified), with -4.8e-05.
The same measure, in the same setting: then `CN1CCN(c2nc3ccccc3c(=O)n2-c2ccccc2)CC1`, with -2.8e-05; and `O=c1[nH]c(=O)n(CCc2ccc(F)cc2)c(O)c1C=NCCCn1ccnc1`, with -3.2e-05; and `CCOc1c(P(=S)(N(C)C)N(C)C)c(C)nn1-c1ccccc1`, with 8e-06.
The same measure, in the same setting: then `O=C(CN1C2CCC1CC(O)(c1cccnc1)C2)Nc1ccc2c(c1)OCO2` (stereo unspecified), with 5.6e-07; and `CCN1CCN(C(=O)COc2cc(=O)n(CC)c3ccccc23)CC1`, with -4.3e-05.
In the case of `O=C(O)C1(c2ccc(Cl)cc2)CCC1`, the NADPH fluorescence slope is 2.3e-05.
The same measure, in the same setting: then `Cc1cccc(C2=NCC(=O)N(CC(=O)NCc3ccco3)c3sc4c(c32)CCCC4)c1`, with -8.4e-05.
For `CP(C)(=O)CCC(=O)O`, the NADPH fluorescence slope was -0.000166.
On the same count and under the same terms, with `CN(C)CCc1nc2ccccc2c(=O)n1-c1ccccc1` the figure was -5e-05; with `CCC(=NCC1CCCO1)c1c(O)n(Cc2ccccc2)c(=O)[nH]c1=O` (stereo unspecified), -5.3e-05.
Same read-out and setting: with `CCCCCCOc1ccc(CN2CCN(C)CC2)cc1` the figure was -0.000138.
As for `CCOC(=O)C1SC2(C(F)F)CC1(O)c1c(c(OC)c3occc3c1OC)O2` (stereo unspecified), the NADPH fluorescence slope was -5.6e-05.
Still for that read-out and setting: then `Cc1ccc(C(=O)C2CN3CCC2CC3)cc1` (stereo unspecified), with -2.3e-05; and `C=CCn1c(O)c(C(C)=NCCCO)c(=O)[nH]c1=O`, with -4.7e-05.
The same measure, in the same setting: with `CC1CCC(C(=O)NC(C(=O)N2CCC3(CC2)OCCO3)C(C)C)CC1` (stereo unspecified) the figure was -0.00014; with `CCCCNC(=O)c1c(N)n(CCCOC)c2nc3ccccc3nc12`, -2.4e-06.
Still for that read-out and setting: then `O=C1CC(c2ccccc2)CC(O)=C1C=NCCN1CCN(C(=O)Cc2ccccc2)CC1` (stereo unspecified), with 3.3e-05; and `O=C(c1ccncc1)C12CN3CN(CN(C3)C1)C2`, with -3.9e-05; and `CCOc1ccc(-n2c(O)c(C=NCCN(CC)CC)c(=O)[nH]c2=O)cc1`, with 1.2e-05.
With `COc1ccc(OC)c(N2C(=O)NC(=O)C(CCc3ccncc3)(CCc3ccncc3)C2=O)c1`, the NADPH fluorescence slope was -2.9e-06.
Consider `CC(C)OCCCNC(=O)c1c(N)n(CC2CCCO2)c2nc3ccccc3nc12` (stereo unspecified), for which the NADPH fluorescence slope was 2e-05.
Still for that read-out and setting: then `COc1ccccc1N1CCN(Cc2c(F)cccc2F)CC1`, with -1.4e-05; and `O=C(c1ccc2nc(-c3ccco3)c(-c3ccco3)nc2c1)N1CCC2(CC1)OCCO2`, with -5.1e-06.
Same read-out and setting: then `CC(=NCCCO)c1c(O)n(Cc2ccccc2)c(=O)[nH]c1=O`, with -3.6e-05; and `CCN1c2nc3ccccn3c(=O)c2CC2(C(=O)N(C)C(=O)N(C)C2=O)C1C` (stereo unspecified), with 1.6e-06; and `Cc1cccc(-n2c(O)c(C=NCCCN3CCOCC3)c(=O)[nH]c2=O)c1C`, with 2.3e-05.
On the same count and under the same terms, with `CCCCn1c(O)c(C(CC)=Nc2cccc(C(=O)O)c2)c(=O)[nH]c1=O` the figure was 2.4e-05; with `O=C(c1cccs1)C1CN2CCC1CC2` (stereo unspecified), 3e-05; with `COc1ccc(CCn2c(O)c(C=NCc3cccnc3)c(=O)[nH]c2=O)cc1OC`, 1.1e-05.
On to `O=C(C(Cc1ccccc1)NS(=O)(=O)c1ccc(F)cc1)N1CCC2(CC1)OCCO2` (stereo unspecified), for which the NADPH fluorescence slope was 8.6e-06.
Still for that read-out and setting: with `O=C(NCc1ccccn1)c1ccccc1Cl` the figure was -5.9e-05.
